# Data taken from PubChem BioAssay (Tox21).
# Where “and” joins values, the source holds several entries; their conditions need not be identical. Equal entries are not always repeated. Results filed as inconclusive are left out. A call without a number means that no potency is given here. A structure can be active in one record and inactive in another. Calls of active or inactive are those of the source. Unless noted, calls come from the whole dose curve; as a rule, active = well fitted curve in the direction sought with a large enough effect in the repeat runs; inconclusive = weak or mixed curves; inactive = no such curve, though single readings can be large; an effect the other way counts as inactive or inconclusive.
# Key:
# [1] = qHTS assay to identify small molecule antagonists of the estrogen related receptor (ERR) signaling pathway from Tox21 library - cell viability counter screen (AID 1224834); note: nearly all actives have a fitted effect of over 30% in size; note: potency is the fitted concentration of half-maximal effect
# Summary of the method: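 Counter screen run in ERR cells (2,000 cells/well): cells pre-incubated 6 h, then treated with compounds for 17.5 h at 37 C. Fluorescence was read 30 min after CellTiter-Fluor addition.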
# [2] = target: Luciferin 4-monooxygenase (Photinus pyralis) (UniProt P08659); test: qHTS assay to identify small molecule inhibitors of firefly luciferase (AID 1224835); note: nearly all actives have a fitted effect of over 25% in size; note: potency is the fitted concentration of half-maximal effect; for activity change, negative = inhibition: series mostly up to about 120 µM
# Summary of the method: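 Quantitative HTS format; KM concentrations of both substrates. Purified P. pyralis FLuc activity quantified from luminescence images.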
# [3] = qHTS assay to identify small molecule agonists of the constitutive androstane receptor (CAR) signaling pathway - cell viability counter screen (AID 1224836); note: nearly all actives have a fitted effect of over 45% in size; note: potency is the fitted concentration of half-maximal effect; for viability change, negative = cytotoxic: series mostly up to about 92 µM
# Summary of the method: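 23 h treatment, 37 C, 5% CO2. Cell line: HepG2 stably expressing hCAR with a CYP2B6-2.2kb construct. Co-treatment: PK11195, 0.75 uM final. Read-out: CellTiter-Fluor fluorescence intensity.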
# [4] = qHTS assay to identify small molecule antagonists of the constitutive androstane receptor (CAR) signaling pathway - cell viability counter screen (AID 1224837); note: nearly all actives have a fitted effect of over 45% in size; note: potency is the fitted concentration of half-maximal effect; for activity change, negative = cytotoxicity: series mostly up to about 92 µM
# Summary of the method: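 CITCO at 50 nM final was added alongside compounds (15 concentrations) to double-stable hCAR/CYP2B6-2.2kb HepG2 cells. Following 23 hr at 37 C, cell viability was quantified by CellTiter-Fluor fluorescence intensity.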
# [5] = target: Nuclear receptor subfamily 1 group I member 3 (Homo sapiens) (UniProt Q14994); test: qHTS assay to identify small molecule antagonists of the constitutive androstane receptor (CAR) signaling pathway (AID 1224838); note: nearly all actives have a fitted effect of over 40% in size
# Summary of the method: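 Inhibition of CITCO-driven (50 nM final) CYP2B6 reporter expression is measured in HepG2 cells stably carrying hCAR. Fifteen compound concentrations are applied for 24 h at 37 C, followed by luciferase luminescence.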
# [6] = qHTS assay to identify small molecule antagonists of the estrogen related receptor signaling pathway with the pleiotropic PPARgamma coactivator (PGC) from Tox21 10K library - cell viability counter screen (AID 1224840; active = well fitted cell-killing curve with a large enough effect in the repeat runs, not every such curve was filed as active; note: nearly all actives have a fitted effect of over 40% in size; note: potency is the fitted concentration of half-maximal effect)
# Summary of the method: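 Readout: fluorescence intensity from CellTiter-Fluor after 30 min at 37 C/5% CO2. Preceded by 17.5 h treatment of PGC/ERR cells with DMSO-dissolved compounds, added 6 h post-seeding.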
# [7] = qHTS assay to identify small molecule antagonists of the estrogen related receptor signaling pathway with the pleiotropic PPARgamma coactivator (PGC) from Tox21 10K library (AID 1224841; call rule not given here; note: series mostly up to about 92 µM; actives are mostly falling curves and most rising ones were filed inactive; nearly all actives have a fitted effect of over 50% in size)
# Summary of the method: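 One-Glo luminescence, measured after half an hour at room temperature, quantified reporter output of PGC/ERR cells. These had been plated at 2,000 per well, incubated 6 h, dosed with compounds in DMSO, then kept 18 h at 37 C.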
# [8] = qHTS assay to identify small molecule agonists of the estrogen related receptor signaling pathway with the pleiotropic PPARgamma coactivator (PGC) from Tox21 10K library (AID 1224842); note: nearly all actives have a fitted effect of over 15% in size; note: potency is the fitted concentration of half-maximal effect
# Summary of the method: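 PGC/ERR reporter cells (NTP line) were seeded 2,000 per well, rested 6 h at 37 C/5% CO2, then pin-dosed with compounds in DMSO for 18 h at 37 C; luciferase read by One-Glo luminescence after 30 min at room temperature.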
# [9] = target: Nuclear receptor subfamily 1 group I member 3 (Homo sapiens) (UniProt Q14994); test: qHTS assay to identify small molecule agonists of the constitutive androstane receptor (CAR) signaling pathway (AID 1224839); note: nearly all actives have a fitted effect of over 15% in size; note: potency is the fitted concentration of half-maximal effect; for activation: series mostly up to about 92 µM
# Summary of the method: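 Compounds tested at 15 concentrations on HepG2 cells stably harbouring hCAR and CYP2B6-2.2kb reporter constructs, co-treated with PK11195 (0.75 uM final), 24 h at 37 C; luminescent reporter signal quantified.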
# [10] = target: Thyrotropin receptor (Homo sapiens) (UniProt P16473); test: qHTS assay to identify small molecule agonists of the thyroid stimulating hormone receptor (TSHR) signaling pathway (AID 1224843; calls by dose curve; note: nearly all actives have a fitted effect of over 45% in size; note: potency is the fitted concentration of half-maximal effect)
# Summary of the method: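 Compounds are titrated over 15 concentrations, in triplicate, onto TSHR-HEK293 cells seeded at 800/well. Plates sit 30 min at room temperature before cAMP-d2 and anti-cAMP cryptate are added; signal is read after a further hour.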
# Sequence of Luciferin 4-monooxygenase (Photinus pyralis) (P08659 whole entry, looked up): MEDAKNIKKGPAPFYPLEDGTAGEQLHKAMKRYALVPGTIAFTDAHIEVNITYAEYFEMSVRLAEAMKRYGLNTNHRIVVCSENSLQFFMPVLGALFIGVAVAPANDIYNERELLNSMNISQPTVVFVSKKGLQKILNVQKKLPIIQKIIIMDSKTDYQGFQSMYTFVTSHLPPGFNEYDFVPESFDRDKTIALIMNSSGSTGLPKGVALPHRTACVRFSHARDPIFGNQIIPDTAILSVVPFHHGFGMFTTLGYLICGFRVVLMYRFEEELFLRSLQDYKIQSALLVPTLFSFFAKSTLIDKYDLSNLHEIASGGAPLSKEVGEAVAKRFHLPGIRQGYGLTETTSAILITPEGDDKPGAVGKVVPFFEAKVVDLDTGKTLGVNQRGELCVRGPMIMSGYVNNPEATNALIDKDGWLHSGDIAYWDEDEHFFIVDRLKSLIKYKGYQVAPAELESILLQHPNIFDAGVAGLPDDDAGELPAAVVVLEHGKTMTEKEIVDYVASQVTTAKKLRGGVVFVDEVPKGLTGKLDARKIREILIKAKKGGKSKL
# Sequence of Thyrotropin receptor (Homo sapiens) (P16473 whole entry, looked up): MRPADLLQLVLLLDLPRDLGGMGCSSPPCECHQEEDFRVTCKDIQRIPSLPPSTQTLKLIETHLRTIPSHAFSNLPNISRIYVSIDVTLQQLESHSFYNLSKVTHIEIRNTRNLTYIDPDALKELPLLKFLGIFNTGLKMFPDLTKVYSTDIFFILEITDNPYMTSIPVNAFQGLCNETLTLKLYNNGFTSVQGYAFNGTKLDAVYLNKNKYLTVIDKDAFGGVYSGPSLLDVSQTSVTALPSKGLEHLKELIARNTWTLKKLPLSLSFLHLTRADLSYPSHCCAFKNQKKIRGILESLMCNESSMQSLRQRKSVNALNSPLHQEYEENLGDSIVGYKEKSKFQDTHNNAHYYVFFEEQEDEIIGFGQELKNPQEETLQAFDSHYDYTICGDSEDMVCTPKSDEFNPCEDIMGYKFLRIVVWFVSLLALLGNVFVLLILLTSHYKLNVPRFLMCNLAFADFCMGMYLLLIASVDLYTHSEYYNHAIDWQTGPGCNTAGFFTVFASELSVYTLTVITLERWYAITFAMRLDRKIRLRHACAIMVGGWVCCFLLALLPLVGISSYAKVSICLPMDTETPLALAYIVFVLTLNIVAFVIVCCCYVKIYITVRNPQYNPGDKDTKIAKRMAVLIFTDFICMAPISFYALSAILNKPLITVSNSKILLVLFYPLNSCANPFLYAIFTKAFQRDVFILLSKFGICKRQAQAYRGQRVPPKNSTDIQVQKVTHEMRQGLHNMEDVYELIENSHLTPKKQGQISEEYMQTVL
# Sequence of Nuclear receptor subfamily 1 group I member 3 (Homo sapiens) (Q14994 whole entry, looked up): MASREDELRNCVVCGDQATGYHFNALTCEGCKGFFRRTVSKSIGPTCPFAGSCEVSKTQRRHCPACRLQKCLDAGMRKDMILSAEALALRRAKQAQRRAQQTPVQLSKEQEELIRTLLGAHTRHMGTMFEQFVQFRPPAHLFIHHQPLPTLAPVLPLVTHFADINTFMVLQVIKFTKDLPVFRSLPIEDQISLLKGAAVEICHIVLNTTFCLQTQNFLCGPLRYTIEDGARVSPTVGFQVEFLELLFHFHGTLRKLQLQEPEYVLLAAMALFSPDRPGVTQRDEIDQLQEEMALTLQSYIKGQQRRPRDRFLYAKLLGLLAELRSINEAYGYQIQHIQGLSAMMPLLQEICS
structure (smiles),measurement,setting,value
CCOP(=S)(OCC)SC(CCl)N1C(=O)c2ccccc2C1=O (configuration not stated),Potency,[1],inactive
same,Potency,[2],inactive
same,Potency,[3],inactive
same,Potency,[4],inactive
same,Potency,[5],inactive
same,Potency,[6],inactive
same,Potency,[7],inactive
same,Potency,[8],inactive
CCOC(=O)Cc1ccccc1,Potency,[1],inactive
same,Potency,[2],inactive
same,Potency,[3],inactive
same,Potency,[4],inactive
same,Potency,[5],inactive
same,Potency,[9],inactive
same,Potency,[6],inactive
same,Potency,[10],inactive
O=C(NC(=O)c1ccccc1Cl)Nc1ccc(OC(F)(F)F)cc1,Potency,[1],inactive
same,Potency,[2],inactive
same,Potency,[3],inactive
same,Potency,[4],inactive
same,Potency,[5],inactive
same,Potency,[9],inactive
same,Potency,[6],inactive
same,Potency,[10],inactive
[O]=[Cr][O][Cr]=[O],Potency,[1],inactive
same,Potency,[2],inactive
same,Potency,[3],inactive
same,Potency,[4],inactive
same,Potency,[9],inactive
same,Potency,[6],inactive
CNC(C)(C)Cc1ccccc1,Potency,[1],inactive
same,Potency,[2],inactive
same,Potency,[3],inactive
same,Potency,[4],inactive
same,Potency,[5],inactive
same,Potency,[6],inactive
same,Potency,[10],inactive
CN(C)CCc1c[nH]c2ccccc12,Potency,[1],inactive
same,Potency,[2],inactive
same,Potency,[3],inactive
same,Potency,[4],inactive
same,Potency,[5],inactive
same,Potency,[9],inactive
same,Potency,[6],inactive
same,Potency,[10],inactive
CCC[CH2][Sn]([CH2]CCC)([CH2]CCC)[CH2]CCC,Potency,[1],27.3 µM (active)
same,Potency,[2],inactive
same,Potency,[3],15.4 µM (active)
same,Potency,[4],24.3 µM (active)
same,Potency,[9],inactive
same,Potency,[6],17.2 µM (active)
same,Potency,[7],inactive
CCOP(=O)(OCC)Oc1nc(Cl)c(Cl)cc1Cl,Potency,[1],inactive
same,Potency,[2],inactive
same,Potency,[3],inactive
same,Potency,[4],inactive
same,Potency,[5],inactive
same,Potency,[9],inactive
same,Potency,[6],inactive
same,Potency,[10],inactive
Nc1nc(N)nc(Cl)n1,Potency,[1],inactive
same,Potency,[2],inactive
same,Potency,[3],inactive
same,Potency,[4],inactive
same,Potency,[5],inactive
same,Potency,[9],inactive
same,Potency,[6],inactive
same,Potency,[10],inactive
CC(C)N(C(=O)SC/C(Cl)=C/Cl)C(C)C,Potency,[1],inactive
same,Potency,[2],inactive
same,Potency,[3],inactive
same,Potency,[4],inactive
same,Potency,[5],inactive
same,Potency,[9],inactive
same,Potency,[6],inactive
same,Potency,[10],17.3 µM (active)
CC(C)C(Br)C(=O)NC(N)=O (configuration not stated),Potency,[1],inactive
same,Potency,[2],inactive
same,Potency,[3],inactive
same,Potency,[4],inactive
same,Potency,[5],inactive
same,Potency,[9],inactive
same,Potency,[6],inactive
same,Potency,[10],inactive
CCC(C)Br (configuration not stated),Potency,[1],inactive
same,Potency,[2],inactive
same,Potency,[3],inactive
same,Potency,[4],inactive
same,Potency,[5],inactive
same,Potency,[9],inactive
same,Potency,[10],inactive
COP(=S)(NC(C)C)Oc1ccc(C)cc1[N+](=O)[O-] (configuration not stated),Potency,[1],inactive
same,Potency,[2],inactive
same,Potency,[3],inactive
same,Potency,[4],inactive
same,Potency,[9],6.86 µM (active)
same,Potency,[6],inactive
c1ccc(N=NNc2ccccc2)cc1,Potency,[1],39.9 µM (active) and 27.3 µM (active)
same,Potency,[2],6.54 µM (active) and 6.33 µM (active)
same,Potency,[3],inactive
same,Potency,[4],inactive
same,Potency,[5],inactive
same,Potency,[9],28.3 µM (active) and 27.3 µM (active)
same,Potency,[7],inactive
same,Potency,[8],25.2 µM (active) and inactive
same,Potency,[10],inactive
CC(C)C(Nc1ccc(C(F)(F)F)cc1Cl)C(=O)OC(C#N)c1cccc(Oc2ccccc2)c1 (configuration not stated),Potency,[1],inactive
same,Potency,[2],inactive
same,Potency,[3],inactive
same,Potency,[4],inactive
same,Potency,[5],inactive
same,Potency,[6],inactive
Clc1c(Cl)c(Cl)c(Cl)c(Cl)c1Cl,"viability change, negative = cytotoxic",[1],3.08% [at 8.39 µM] (inactive)
same,"activity change, negative = inhibition",[2],2.81% [at 10.5 µM] (inactive)
same,"viability change, negative = cytotoxic",[3],-2.28% [at 8.39 µM] (inactive)
same,"activity change, negative = cytotoxicity",[4],2.2% [at 8.39 µM] (inactive)
same,"activity, negative = inhibition",[5],2.04% [at 8.39 µM] (inactive)
same,activation,[9],-1% [at 8.39 µM] (inactive)
same,activation,[10],-17.5% [at 8.39 µM] (inactive)
CC1(C)[C@H](/C=C2\CCSC2=O)[C@@H]1C(=O)OCc1coc(Cc2ccccc2)c1,Potency,[1],inactive
same,Potency,[2],inactive
same,Potency,[3],inactive
same,Potency,[4],inactive
same,Potency,[5],inactive
same,Potency,[6],inactive
O=C(CCCCl)c1ccc(F)cc1,Potency,[1],inactive
same,Potency,[2],15.5 µM (active)
same,Potency,[3],inactive
same,Potency,[4],inactive
same,Potency,[5],inactive
same,Potency,[6],inactive
same,Potency,[7],inactive
same,Potency,[8],inactive
same,Potency,[10],inactive
COc1ccc2c(c1OC)C(=O)O[C@@H]2[C@H]1c2cc3c(cc2CCN1C)OCO3,Potency,[1],9.59 µM (active)
same,Potency,[2],inactive
same,Potency,[3],7.62 µM (active)
same,Potency,[4],7.62 µM (active)
same,Potency,[5],inactive
same,Potency,[9],inactive
same,Potency,[10],inactive
CCCCC/C=C\C/C=C\C/C=C\C/C=C\CCCC(=O)NCC(=O)O,Potency,[1],inactive
same,Potency,[2],inactive
same,Potency,[3],inactive
same,Potency,[4],inactive
same,Potency,[9],inactive
COc1c2c(cc3c1OCO3)CCN(C)C2,Potency,[1],inactive
same,Potency,[2],inactive
same,Potency,[3],inactive
same,Potency,[4],inactive
same,Potency,[5],inactive
same,Potency,[6],inactive
same,Potency,[10],inactive
O=S(=O)(O)F,Potency,[1],inactive
same,Potency,[2],inactive
same,Potency,[3],inactive
same,Potency,[4],inactive
same,Potency,[5],inactive
same,Potency,[9],inactive
same,Potency,[10],inactive
CC(Cc1ccc(O)cc1)NCC(O)c1cc(O)cc(O)c1 (configuration not stated),Potency,[1],inactive
same,Potency,[2],inactive
same,Potency,[3],inactive
same,Potency,[4],inactive
same,Potency,[5],inactive
same,Potency,[9],inactive
same,Potency,[6],inactive
same,Potency,[10],0.841 µM (active)
C#CCO,Potency,[1],inactive
same,Potency,[2],inactive
same,Potency,[3],inactive
same,Potency,[4],inactive
same,Potency,[5],inactive
same,Potency,[9],inactive
same,Potency,[10],inactive
C=Cc1cccc(CCl)c1,Potency,[1],inactive
same,Potency,[2],inactive
same,Potency,[3],inactive
same,Potency,[4],inactive
same,Potency,[5],inactive
same,Potency,[9],inactive
same,Potency,[6],inactive
same,Potency,[10],inactive
CC(Cc1ccc2c(c1)OCO2)NO (configuration not stated),Potency,[1],inactive
same,Potency,[2],inactive
same,Potency,[3],inactive
same,Potency,[4],inactive
same,Potency,[5],inactive
same,Potency,[9],inactive
same,Potency,[7],inactive
same,Potency,[8],inactive
same,Potency,[10],inactive
